Assay results published in ChEMBL document CHEMBL4513216, “Probing the Open Global Health Chemical Diversity Library for Multistage-Active Starting Points for Next-Generation Antimalarials” (ACS Infect Dis, 2020).
About 2,700 (4%) of roughly 68,000 compounds showed an effect of 50% or more. What follows is part of a selection rich in strong results, with near analogues and random picks from the rest.

These compounds were tested on Plasmodium berghei (assay: Screen against P. berghei liver stage (PbLuc), transformed with Luciferase, at 2uM). Conditions: tested at 2 uM.
Type: functional, HepG2
O=C(NCCNc1ncccn1)NCc1cccc(OC(F)F)c1 showed an INHIBITION of -35.22%.
In the case of O=C(COCC(=O)N1CCCCCC1)NCc1cccc(Br)c1, the INHIBITION is reported as 50.97%.
O=C(N1CCCC1)C1(Cc2ccc(-c3cccs3)cc2)CCNC1 (stereo unspecified) gave an INHIBITION of 17.24%.
Cn1c(CN2CCCCC2)cc(=O)c(O)c1CN1CCCCC1 gave an INHIBITION of 14.97%.
O=C(NCCOCCO)[C@@]12CNC[C@@H]1CN(C1CCCC1)C2 was tested, and the INHIBITION was 45.82%.
Compound Cc1cc(-c2cnc(C(C)C)nc2CN(C)C(=O)c2ccccn2)on1 has an INHIBITION of 56.57%.
Cc1cc(CN2CCN(C(=O)NCc3c(C)noc3C)CC2)on1 was tested, and the INHIBITION was 70.27%.
In the case of CC(=O)N[C@@H]1CN(Cc2ccccc2C#N)C[C@H]1c1ccc(C)cc1, the INHIBITION is reported as 28.19%.
CC(C)c1cc(C(=O)NCC2CCCN(C(C)C)C2)n(C)n1 (stereo unspecified) showed an INHIBITION of 48.04%.
For CC(C)OC(=O)CNC(=O)Nc1ccc(-c2nc(C(C)C)no2)cc1, the INHIBITION was -13.72%.
CCS(=O)(=O)NC1CCCN(Cc2ccn(C)c(=O)c2)C1 (stereo unspecified) showed an INHIBITION of -21.09%.
CCc1noc(CNCCn2cc(C)cn2)n1 gave an INHIBITION of -24.75%.
O=C(CN1CCOc2ccccc2C1)NCc1cc2n(n1)CCNC2 was tested, and the INHIBITION was 5.75%.
Work on CNC(=O)c1nn(C)cc1NC(=O)C(C)n1ncc(Cl)c1C (stereo unspecified) yielded an INHIBITION of -11.07%.
Work on Cn1nc(-c2cccs2)cc1[C@H]1CN2CC[C@H]1C[C@@H]2CN yielded an INHIBITION of 34.24%.
Compound Cc1ccc(C(=O)N(C)CCOc2ccccc2F)c(=O)[nH]1 has an INHIBITION of 54.62%.
Work on CCC[C@H]1CN(c2cncc(C(=O)N3CCCCC3)n2)C[C@@H]1N(C)C yielded an INHIBITION of -16.39%.
Cc1nc(CN2CCC3(CC2)CCN(C(=O)c2cscn2)C3)cs1 showed an INHIBITION of 36.75%.
Cc1n[nH]cc1CNC1CCN(c2ccc(F)cc2)CC1 gave an INHIBITION of -13.72%.
Work on N#CC1(C(=O)N2CCN(Cc3cscn3)CC2)CCCC1 yielded an INHIBITION of 34.83%.
Work on CSCC(=O)N[C@H]1CN(CC2CCOCC2)C[C@@H]1c1ccccc1 yielded an INHIBITION of 37.15%.
Cc1nc(-c2ccccc2C(=O)O)cc(C2CCN(C(C)C)C2)n1 (stereo unspecified) showed an INHIBITION of 17.01%.
In the case of O=C(c1cc2c(s1)CCCC2)N1CCCC1Cn1cccn1 (stereo unspecified), the INHIBITION is reported as 1.61%.
For O=C(NCc1nnc2ccccn12)N1CCOC(c2ccsc2)C1 (stereo unspecified), the INHIBITION was 63.39%.
Work on Cc1noc2ncc(C(=O)N3CCCC3c3ccsc3)cc12 (stereo unspecified) yielded an INHIBITION of 60.09%.
Cc1cccc(CN2CCn3cc(CNC(=O)CC4CC4)nc3C2)n1 was tested, and the INHIBITION was 17.24%.
COc1cc2c(cc1CN1CCc3sccc3C1C)OCO2 (stereo unspecified) was tested, and the INHIBITION was 59.65%.
CC(C)CN1CCC2(CC1)C(=O)Nc1ccc(C(=O)N(C)C)cc12 was tested, and the INHIBITION was 11.28%.
CC(C)=CCS(=O)(=O)Cc1nc(C(C)C)no1 showed an INHIBITION of 34.69%.
With CN1CCCC2(CC1)CCN(C(=O)CCc1ccccc1O)CC2 the INHIBITION was 48.21%.
CC(C)(C)CN1CC(COc2ccccc2)Oc2ccncc2S1(=O)=O (stereo unspecified) was tested, and the INHIBITION was 14.96%.
For CCc1ccc(C(=O)N2CCCC2c2nnc3n2CCCCC3)o1 (stereo unspecified), the INHIBITION was 17.33%.
In the case of CC(NC(=O)c1cccnc1N(C)C)c1ccccc1Br (stereo unspecified), the INHIBITION is reported as 20.32%.
With Cc1noc(C)c1C(=O)N1C[C@@H]2CC[C@H]1CN(c1cnccn1)C2 the INHIBITION was 20.32%.
With Oc1cc(CNCCN2CCCCC2)nc2c(F)cccc12 the INHIBITION was -6.77%.
For Cc1ccc(CCN2CCCC23Cc2ccccc2CNC3=O)cc1 (stereo unspecified), the INHIBITION was 57.24%.
For CN(C)CCNC(=O)c1ccc(S(=O)(=O)N[C@@H]2CCNC2)cc1, the INHIBITION was 8.31%.
With OC1CCCN(CCNc2ncc(Cl)cc2F)C1 (stereo unspecified) the INHIBITION was -23.46%.
Work on N#Cc1cccc(N2CCCC3(CCC(=O)N(C4CCCC4)C3)C2)n1 (stereo unspecified) yielded an INHIBITION of -11.07%.
Compound CCN(CC1CCOC1)C(=O)c1ccn(-c2ccc(OC)cc2)n1 (stereo unspecified) has an INHIBITION of -8.85%.
Work on CCN1CCC(NC(=O)CN2CCCC2Cn2nc(C)nc2C)CC1 (stereo unspecified) yielded an INHIBITION of -2.82%.
For C=C(C)COc1cccc(C(=O)N(CC)Cc2noc(C)n2)c1, the INHIBITION was 76.82%.
In the case of CCN(CC)C(=O)C(c1ccccc1)N1CCn2c(C)nnc2C1 (stereo unspecified), the INHIBITION is reported as 63.95%.
In the case of NC(=O)COc1ccc(CNCc2ccc(F)c(F)c2)cc1, the INHIBITION is reported as -52.95%.
Work on CCCc1nc(CNC(C)Cn2cccn2)cs1 (stereo unspecified) yielded an INHIBITION of -6.71%.
Compound Cn1nc2c(cc1=O)CN(Cc1nnc(-c3ccco3)o1)CC2 has an INHIBITION of -32.49%.
Compound c1cn2c(n1)CN(C1CCOCC1)CC(CN1CCCC1)C2 (stereo unspecified) has an INHIBITION of 29.95%.
Work on Cc1c(CNCCCOc2cccnc2)c2ccccc2n1CC(N)=O yielded an INHIBITION of 43.87%.
In the case of NC(=O)CCn1cc(CNCc2csc(N)n2)c2ccccc21, the INHIBITION is reported as 72.49%.
CCc1nnsc1C(=O)NCc1c(C)nn(CCOC)c1C was tested, and the INHIBITION was 24.05%.
Cc1cncc(C(=O)N2CCCC(O)(CN3CCCC3)C2)c1 (stereo unspecified) gave an INHIBITION of -22.01%.
Compound CC(C)C(=O)N(C)Cc1nc(N2CCCC2)ncc1-c1ccncc1 has an INHIBITION of -6.41%.
With Cc1cc(C)n(CC(C)NC2CCN(Cc3cccc(O)c3)CC2)n1 (stereo unspecified) the INHIBITION was 32.71%.
Work on O=C(c1ccc(NC2CC2)nc1)N1CCCC(n2cccn2)C1 (stereo unspecified) yielded an INHIBITION of 54.85%.
CN(C)CC1(O)CCN(C(=O)c2ccc(-n3cnnc3)cc2Cl)C1 (stereo unspecified) was tested, and the INHIBITION was 21%.
With Cc1noc(C(C)N2CCN(c3ccc(C#N)cn3)CC2)n1 (stereo unspecified) the INHIBITION was 25.35%.
For COc1c[nH]c(C(=O)N2CCN(c3cccc(Cl)c3)CC2)cc1=O, the INHIBITION was 22.88%.
In the case of CN1CCN(Cc2ccccc2Oc2ccc(C(N)=O)cn2)CC1, the INHIBITION is reported as 8.73%.
CCCNC(=O)C(C)Oc1ccccc1 (stereo unspecified) gave an INHIBITION of 64.08%.
Cc1ccc(CN2CC[C@H]3OCC[C@@]3(COCC(=O)N(C)C)C2)s1 gave an INHIBITION of -14.52%.
For CN(CC(=O)NCc1cc2ccccc2o1)S(C)(=O)=O, the INHIBITION was -3.17%.
c1cncc(-c2nccc(CN3CCC(N4CCCCC4)CC3)n2)c1 showed an INHIBITION of 25.72%.
Compound Cc1ccc(C(=O)N2CCC3(CC2)CN(c2ccccn2)CCO3)cc1 has an INHIBITION of 56.71%.
COCCC1(CO)CCCN(Cc2ccc(C(F)(F)F)nc2)C1 (stereo unspecified) was tested, and the INHIBITION was 26.66%.
COc1ccccc1[C@@H]1CN(C(=O)c2csc(C)n2)C[C@H]1C(=O)O showed an INHIBITION of 10.69%.
With CCCc1ccc(OC23CCCN(CC2)C3)c(OC)c1 (stereo unspecified) the INHIBITION was -21.37%.
Cc1c(NC(=O)NC2CCCC2)cccc1C(=O)N1CCSCC1 showed an INHIBITION of -12.09%.
In the case of CC(C)(C)Cc1nnc(NCc2cccc(C#N)c2)o1, the INHIBITION is reported as 31.51%.
For CC(C)NC(=O)N1C[C@@H](F)[C@@H](OCc2nc3ccccc3o2)C1, the INHIBITION was 16.47%.
Compound Cn1nccc1-c1cccc(CC2CCN(S(C)(=O)=O)C2)n1 (stereo unspecified) has an INHIBITION of -30.88%.
For O=C(CN1C=Nc2ccccc2S1(=O)=O)NCc1ccccc1F, the INHIBITION was 68.24%.
